# Lmaj promast: Leishmania major promastigote growth inhibition, primary screen. Leishmania major promastigotes, resazurin fluorescence viability. inhibition, % at 10 µM. hit rate 9% among 200,000. AID 1063, 2008; in the data active means inhibition above about 50%;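 further: promastigotes grown with compound for 44 hours at 28 °C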
# p97 ATPase inh: inhibitors of human p97 ATPase, primary screen, biochemical | Transitional endoplasmic reticulum ATPase (Homo sapiens), P55072 | hit rate 0.42% among 220,000 | inhibition, % at 8 µM | recombinant p97 ATPase, Kinase-Glo ATP luminescence, 3 h; in the data active means inhibition above about 15%;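 further: 0% = DMSO vehicle and 100% = wells lacking enzyme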
# Insulin prom inh: inhibitors of insulin promoter-driven GFP, primary screen, imaging, TRM-6 cells (human fetal islet line), eGFP reporter, cell count. AID 1273, 2008. inhibition, % at 2 µM. hit rate 0.9% among 130,000. reporter expression induced with tamoxifen;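 active means inhibition above the mean plus 3 SD, with well images judged a real hit on visual review, cut at about 60% in these data, passing the limit was not always enough; inconclusive means inhibition over the cutoff but images rejected on review; inactive means inhibition not above the cutoff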
# PTEN del growth: growth suppression of PTEN-null HCT116, primary screen, cell-based, CellTiter-Glo | viability, % at 10 µM | AID 827, 2007 | hit rate 1.2% among 140,000 | HCT116 PTEN-null viability, 60 h; hits give low values;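 active means viability at or below a set limit, 4 SD under the median of all tested compounds, cut at about 3.7% in these data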;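 further: PTEN knockout HCT116 line with beta catenin targeted HCT116 as companion control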
# HCT116 bCat-KO: primary screen for growth suppressors in beta-catenin knockout HCT116 cells (colon tumor, human). viability, % at 10 µM. hit rate 1.5% among 140,000. HCT116 beta-catenin knockout viability, CellTiter-Glo, 60 h; hits give low values;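 active means viability at or under a set limit, the compound median less 4 SD, cut at about 6% in these data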;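 further: 0% = Hyamine 1622 control at 20 µM and 100% = untreated cell control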
# ROMK mod: ROMK potassium channel modulators, primary screen, cell-based, thallium flux, MLSMR library. Tet-inducible ROMK, thallium flux fluorescence; actives lie on both sides. AID 1918, 2009. B-score at 10 µM. hit rate 2% among 130,000;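 active means signal ratio slope over the read window, or its plate-corrected B-score, at least 3 SD from the plate mean, either direction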;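 further: B-score of the F/F0 ratio slope over 7 to 12 s after thallium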
# Target sequence (P48048 whole entry, looked up): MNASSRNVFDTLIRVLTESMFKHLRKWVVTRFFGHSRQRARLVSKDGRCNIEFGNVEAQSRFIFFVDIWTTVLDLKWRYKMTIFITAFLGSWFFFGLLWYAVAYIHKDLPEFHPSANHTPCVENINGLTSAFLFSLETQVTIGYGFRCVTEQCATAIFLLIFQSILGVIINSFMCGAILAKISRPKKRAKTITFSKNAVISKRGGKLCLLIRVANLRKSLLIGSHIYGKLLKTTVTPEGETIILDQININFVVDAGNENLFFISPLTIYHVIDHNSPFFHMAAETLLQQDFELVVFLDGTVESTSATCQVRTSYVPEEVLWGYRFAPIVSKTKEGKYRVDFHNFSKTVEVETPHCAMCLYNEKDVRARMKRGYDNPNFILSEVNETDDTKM
# * = called active by the depositor; ? = inconclusive; · = no result shown. Sampled rows, rich in hits. Any-hit rate of the full collection: about 10%.
SMILES,Lmaj promast,p97 ATPase inh,Insulin prom inh,PTEN del growth,HCT116 bCat-KO,ROMK mod
CC1(c2ccc3ccccc3c2)NC(=O)N(CC(=O)Nc2cccc(S(=O)(=O)N3CCOCC3)c2)C1=O (stereo unspecified),-6,-3,-21,69,83,-0.46
c1ccc(SCc2nc3ccccc3[nH]2)nc1,-4,4,22,95,95,-0.16
O=S(=O)(c1ccc(Br)cc1)N1CCCN(Cc2ccccc2F)CC1,50*,-6,-50,78,81,-1.4
N=c1oc2ccc3ccccc3c2cc1C(N)=S,1,5,·,·,·,1.9
Cc1ccc(O)c(-c2cc(-c3ccccc3[N+](=O)[O-])[nH]n2)c1,57*,-2,0,61,53,·
CC(Oc1ccccc1)C(=O)N1CCN=C1SCc1ccc(F)cc1 (stereo unspecified),·,-5,·,·,·,0.8
CC(C)CN(CC(C)C)S(=O)(=O)N1CCC(C(=O)NCc2ccco2)CC1,-4,-5,-93,·,·,0.24
CC(=O)c1cccc(NC(=S)NNC(=O)c2ccc(C)c([N+](=O)[O-])c2)c1,-1,1,·,·,·,0.55
CS(=O)(=O)NN1C(=O)c2ccccc2NC12CCCC2,-3,-4,·,·,·,0.093
CC(C)C(NC(=O)C(Cc1ccccc1)NC(=O)OCc1ccccc1)C(=O)O (stereo unspecified),29,-1,·,·,·,1.5
Cc1ccc(-c2cn3cccc(C)c3n2)cc1,32,-2,73*,·,·,-0.65
O=C(C1CCN(C2CCN(CC3CC=CCC3)CC2)CC1)N1CCOCC1 (stereo unspecified),76*,2,·,·,·,0.0036
CCN(Cc1ccccc1)S(=O)(=O)c1ccc(OC)c2ncccc12,·,2,·,·,·,·
C=CCN1C(c2ccccc2)=CS/C1=C(\C#N)c1nnc2n1CCCCC2,-4,0,·,91,87,·
COc1cc(CNC2CCCCCCC2)cc(Br)c1OCC#N,75*,3,-43,54,53,-1.6
CC(C)CCN(C(=O)COc1ccc(C#N)cc1)c1c(N)n(Cc2ccccc2)c(=O)[nH]c1=O,-1,9,·,·,·,-0.57
CCOC(=O)c1c(NC(=O)c2cc3n(n2)C(C(F)(F)F)CC(c2cccs2)N3)sc(C)c1C (stereo unspecified),15,3,·,1.0*,1.5*,·
CCc1cccc2c1NC(=O)C2(O)CC(=O)c1cccs1 (stereo unspecified),-6,2,·,·,·,-0.044
COc1ccc(NC(=O)c2cccnc2SC)cc1S(=O)(=O)N1CCCCC1,12,4,·,89,91,·
Cc1cc(C)c2cc(CN(Cc3cccnc3)C(=O)c3ccc(F)cc3)c(Cl)nc2c1,98*,-4,-130,52,60,·
O=C(O)c1cc(NS(=O)(=O)c2ccc(N3CCCCC3)c([N+](=O)[O-])c2)cc(C(=O)O)c1,77*,0,45,111,101,-0.35
COc1ccc(-c2nc(SC)n(S(=O)(=O)c3ccccc3)n2)cc1,-1,4,90*,102,95,0.17
O=C(CC(=O)NC1CCCCC1)N/N=C/c1ccccc1F,5,2,·,·,·,1.2
CC(C)(C)c1nnc(N/N=C/c2ccccc2O)n(N)c1=O,98*,5,30,15,15,0.087
CNC(=S)N1CCN(C(=O)c2ccco2)CC1,75*,-1,24,102,94,-0.094
SMILES,Lmaj promast,p97 ATPase inh,Insulin prom inh,PTEN del growth,HCT116 bCat-KO,ROMK mod
CC(=O)Nc1ccc(NC(=O)c2ccccc2S(=O)(=O)c2ccccc2[N+](=O)[O-])cc1,-3,-3,31,95,98,-0.31
CN(C1CCCCC1)S(=O)(=O)c1ccc(-c2ccccn2)s1,·,6,·,·,·,·
COc1ccc(-c2[nH]ncc2C=O)cc1,-6,8,60*,106,95,-0.41
N#C/C(=C/c1ccc(F)cc1)c1nnc(NC(=O)c2ccccc2)s1,·,2,·,·,·,·
CCOC(=O)C1(CCOc2ccccc2)CCN(Cc2cnc(SC)nc2)CC1,86*,-4,·,·,·,-2.1
Nc1ncnc2c1C1(CCCCC1)Cc1ccccc1-2,35,-1,7,84,69,-0.34
COc1ccc(Cl)cc1-c1csc(N)n1,0,8,·,·,·,-0.48
COc1cccc(OC)c1CN1CCCC(C(=O)c2ccccc2SC)C1 (stereo unspecified),65*,-2,25,·,·,-2.4
CCNc1cc(N2CCN(S(=O)(=O)c3ccc4c(c3)CCCC4)CC2)ccc1[N+](=O)[O-],-2,3,64,86,77,·
COc1cc(-c2cc(C(=O)NN3CCN(C)CC3)c3ccccc3n2)cc(OC)c1OC,91*,2,11,108,95,·

# Compound activity (PubChem)
